# Results as given in PMC11006913.
# Where a chain is given by its changes, count along the chain named.
# Tests used:
# Test in all cases: PBM; 200 nM protein, PBS
# Details in all cases: dsDNA, one strand shown
# CRX [1] = molecular target: CRX (Homo sapiens, UniProt O43186 26-111)
# HOXA7 [2] = molecular target: HOXA7 (Homo sapiens, UniProt P31268 116-202)
# CRX [3] = molecular target: CRX (Homo sapiens, UniProt O43186 26-111, E42D)
# HOXA7 [4] = molecular target: HOXA7 (Homo sapiens, UniProt P31268 116-202, W177C)
# CRX [5] = molecular target: CRX (Homo sapiens, UniProt O43186 26-111, R41L)
# PITX2 = PITX2 (Homo sapiens, UniProt Q99697 72-157)
# NKX2-6 [6] = molecular target: T1, NKX2-6 (Homo sapiens, UniProt A6NCS4 118-204)
# T1 sequence: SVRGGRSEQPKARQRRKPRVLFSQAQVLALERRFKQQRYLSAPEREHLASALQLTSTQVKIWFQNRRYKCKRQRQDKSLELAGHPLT
# NKX2-6 [7] = molecular target: T2, NKX2-6 (Homo sapiens, UniProt A6NCS4 118-204, F151L)
# T2 sequence: T1 sequence with F34L
# ALX1 [8] = molecular target: ALX1 (Homo sapiens, UniProt Q15699 118-204, L144V)
# ALX1 [9] = molecular target: ALX1 (Homo sapiens, UniProt Q15699 118-204, L144R)
# ALX1 [10] = molecular target: ALX1 (Homo sapiens, UniProt Q15699 118-204)
# ALX3 [11] = molecular target: ALX3 (Homo sapiens, UniProt O95076 139-225, N203Q)
# ALX3 [12] = molecular target: ALX3 (Homo sapiens, UniProt O95076 139-225)
# ALX3 [13] = molecular target: ALX3 (Homo sapiens, UniProt O95076 139-225, L168Q)
# ALX3 [14] = molecular target: ALX3 (Homo sapiens, UniProt O95076 139-225, L168V)
# ALX3 [15] = molecular target: ALX3 (Homo sapiens, UniProt O95076 139-225, N203S)
# VAX1 [16] = molecular target: VAX1 (Homo sapiens, UniProt Q5SQQ9 86-172)
# VAX1 [17] = molecular target: VAX1 (Homo sapiens, UniProt Q5SQQ9 86-172, T142I)
# VAX1 [18] = molecular target: VAX1 (Homo sapiens, UniProt Q5SQQ9 86-172, K157R)
# VAX1 (Homo sapiens, UniProt Q5SQQ9 86-172, K157R), sequence (Q5SQQ9 86-172 K157R): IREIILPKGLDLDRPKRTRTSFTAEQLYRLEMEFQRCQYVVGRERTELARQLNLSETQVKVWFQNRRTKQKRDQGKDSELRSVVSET
# CRX (Homo sapiens, UniProt O43186 26-111), sequence (O43186 26-111): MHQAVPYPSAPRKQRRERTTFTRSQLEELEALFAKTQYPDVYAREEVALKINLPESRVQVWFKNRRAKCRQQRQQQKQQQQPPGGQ
# CRX (Homo sapiens, UniProt O43186 26-111, E42D), sequence (O43186 26-111 E42D): as the sequence (O43186 26-111) above, with E17D counted along it
# CRX (Homo sapiens, UniProt O43186 26-111, R41L), sequence (O43186 26-111 R41L): as the sequence (O43186 26-111) above, with R16L counted along it
# ALX1 (Homo sapiens, UniProt Q15699 118-204, L144V), sequence (Q15699 118-204 L144V): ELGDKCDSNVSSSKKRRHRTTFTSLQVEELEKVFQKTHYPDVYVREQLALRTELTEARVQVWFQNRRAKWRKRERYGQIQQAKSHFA
# ALX1 (Homo sapiens, UniProt Q15699 118-204, L144R), sequence (Q15699 118-204 L144R): as the sequence (Q15699 118-204 L144V) above, with V27R counted along it
# ALX1 (Homo sapiens, UniProt Q15699 118-204), sequence (Q15699 118-204): as the sequence (Q15699 118-204 L144V) above, with V27L counted along it
# ALX3 (Homo sapiens, UniProt O95076 139-225, L168V), sequence (O95076 139-225 L168V): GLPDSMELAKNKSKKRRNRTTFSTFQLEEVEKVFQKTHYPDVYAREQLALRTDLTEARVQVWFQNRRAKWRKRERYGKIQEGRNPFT
# HOXA7 (Homo sapiens, UniProt P31268 116-202, W177C), sequence (P31268 116-202 W177C): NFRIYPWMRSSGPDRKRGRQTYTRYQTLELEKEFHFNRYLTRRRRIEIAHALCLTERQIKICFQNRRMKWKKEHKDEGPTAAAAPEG
# ALX3 (Homo sapiens, UniProt O95076 139-225), sequence (O95076 139-225): as the sequence (O95076 139-225 L168V) above, with V30L counted along it
# VAX1 (Homo sapiens, UniProt Q5SQQ9 86-172, T142I), sequence (Q5SQQ9 86-172 T142I): as the sequence (Q5SQQ9 86-172 K157R) above, with T57I, R72K counted along it
# VAX1 (Homo sapiens, UniProt Q5SQQ9 86-172), sequence (Q5SQQ9 86-172): as the sequence (Q5SQQ9 86-172 K157R) above, with R72K counted along it
# ALX3 (Homo sapiens, UniProt O95076 139-225, N203S), sequence (O95076 139-225 N203S): as the sequence (O95076 139-225 L168V) above, with V30L, N65S counted along it
# HOXA7 (Homo sapiens, UniProt P31268 116-202), sequence (P31268 116-202): as the sequence (P31268 116-202 W177C) above, with C62W counted along it
# ALX3 (Homo sapiens, UniProt O95076 139-225, N203Q), sequence (O95076 139-225 N203Q): as the sequence (O95076 139-225 L168V) above, with V30L, N65Q counted along it
# ALX3 (Homo sapiens, UniProt O95076 139-225, L168Q), sequence (O95076 139-225 L168Q): as the sequence (O95076 139-225 L168V) above, with V30Q counted along it
sequence,measurement,setting,value
TGCGATAA,binding signal,CRX [1],"10.9 upbm affinity estimate (log intensity, higher = more binding, comparable within an allelic series)"
same,binding signal,HOXA7 [2],"9.91 upbm affinity estimate (log intensity, higher = more binding, comparable within an allelic series)"
same,binding signal,CRX [3],"10.5 upbm affinity estimate (log intensity, higher = more binding, comparable within an allelic series)"
same,binding signal,HOXA7 [4],"8.8 upbm affinity estimate (log intensity, higher = more binding, comparable within an allelic series)"
same,binding signal,CRX [5],"10.4 upbm affinity estimate (log intensity, higher = more binding, comparable within an allelic series)"
AAGATTAA,binding signal,CRX [1],"12.9 upbm affinity estimate (log intensity, higher = more binding, comparable within an allelic series)"
same,binding signal,CRX [3],"12.9 upbm affinity estimate (log intensity, higher = more binding, comparable within an allelic series)"
same,binding signal,PITX2,"12.5 upbm affinity estimate (log intensity, higher = more binding, comparable within an allelic series)"
same,binding signal,CRX [5],"12.6 upbm affinity estimate (log intensity, higher = more binding, comparable within an allelic series)"
ACGCCAGC,binding signal,CRX [1],"8.41 upbm affinity estimate (log intensity, higher = more binding, comparable within an allelic series)"
same,binding signal,CRX [3],"8.28 upbm affinity estimate (log intensity, higher = more binding, comparable within an allelic series)"
same,binding signal,NKX2-6 [6],"9.57 upbm affinity estimate (log intensity, higher = more binding, comparable within an allelic series)"
same,binding signal,NKX2-6 [7],"9.3 upbm affinity estimate (log intensity, higher = more binding, comparable within an allelic series)"
same,binding signal,CRX [5],"8.46 upbm affinity estimate (log intensity, higher = more binding, comparable within an allelic series)"
AGTTTATC,binding signal,CRX [1],"10.5 upbm affinity estimate (log intensity, higher = more binding, comparable within an allelic series)"
same,binding signal,CRX [3],"10.3 upbm affinity estimate (log intensity, higher = more binding, comparable within an allelic series)"
same,binding signal,ALX1 [8],"7.91 upbm affinity estimate (log intensity, higher = more binding, comparable within an allelic series)"
same,binding signal,ALX1 [9],"8.01 upbm affinity estimate (log intensity, higher = more binding, comparable within an allelic series)"
same,binding signal,CRX [5],"10.2 upbm affinity estimate (log intensity, higher = more binding, comparable within an allelic series)"
same,binding signal,ALX1 [10],"8.04 upbm affinity estimate (log intensity, higher = more binding, comparable within an allelic series)"
CGACTCGC,binding signal,CRX [1],"8.13 upbm affinity estimate (log intensity, higher = more binding, comparable within an allelic series)"
same,binding signal,CRX [3],"8.24 upbm affinity estimate (log intensity, higher = more binding, comparable within an allelic series)"
same,binding signal,ALX3 [11],"7.77 upbm affinity estimate (log intensity, higher = more binding, comparable within an allelic series)"
same,binding signal,ALX3 [12],"7.61 upbm affinity estimate (log intensity, higher = more binding, comparable within an allelic series)"
same,binding signal,ALX3 [13],"7.85 upbm affinity estimate (log intensity, higher = more binding, comparable within an allelic series)"
same,binding signal,ALX3 [14],"7.71 upbm affinity estimate (log intensity, higher = more binding, comparable within an allelic series)"
same,binding signal,CRX [5],"8.21 upbm affinity estimate (log intensity, higher = more binding, comparable within an allelic series)"
same,binding signal,ALX3 [15],"7.81 upbm affinity estimate (log intensity, higher = more binding, comparable within an allelic series)"
CGGACACG,binding signal,CRX [1],"8.06 upbm affinity estimate (log intensity, higher = more binding, comparable within an allelic series)"
same,binding signal,CRX [3],"8.04 upbm affinity estimate (log intensity, higher = more binding, comparable within an allelic series)"
same,binding signal,ALX1 [8],"6.53 upbm affinity estimate (log intensity, higher = more binding, comparable within an allelic series)"
same,binding signal,ALX1 [9],"6.6 upbm affinity estimate (log intensity, higher = more binding, comparable within an allelic series)"
same,binding signal,CRX [5],"8.13 upbm affinity estimate (log intensity, higher = more binding, comparable within an allelic series)"
same,binding signal,ALX1 [10],"6.41 upbm affinity estimate (log intensity, higher = more binding, comparable within an allelic series)"
ATAATCCA,binding signal,CRX [1],"13.2 upbm affinity estimate (log intensity, higher = more binding, comparable within an allelic series)"
same,binding signal,CRX [3],"13.3 upbm affinity estimate (log intensity, higher = more binding, comparable within an allelic series)"
same,binding signal,PITX2,"13 upbm affinity estimate (log intensity, higher = more binding, comparable within an allelic series)"
same,binding signal,CRX [5],"13.3 upbm affinity estimate (log intensity, higher = more binding, comparable within an allelic series)"
CCCAGTCC,binding signal,CRX [1],"8.2 upbm affinity estimate (log intensity, higher = more binding, comparable within an allelic series)"
same,binding signal,CRX [3],"8.28 upbm affinity estimate (log intensity, higher = more binding, comparable within an allelic series)"
same,binding signal,NKX2-6 [6],"9.59 upbm affinity estimate (log intensity, higher = more binding, comparable within an allelic series)"
same,binding signal,VAX1 [16],"7.25 upbm affinity estimate (log intensity, higher = more binding, comparable within an allelic series)"
same,binding signal,NKX2-6 [7],"9.36 upbm affinity estimate (log intensity, higher = more binding, comparable within an allelic series)"
same,binding signal,VAX1 [17],"7.27 upbm affinity estimate (log intensity, higher = more binding, comparable within an allelic series)"
same,binding signal,CRX [5],"8.25 upbm affinity estimate (log intensity, higher = more binding, comparable within an allelic series)"
same,binding signal,VAX1 [18],"7.03 upbm affinity estimate (log intensity, higher = more binding, comparable within an allelic series)"
CTTAATCC,binding signal,CRX [1],"13.7 upbm affinity estimate (log intensity, higher = more binding, comparable within an allelic series)"
same,binding signal,CRX [3],"13.8 upbm affinity estimate (log intensity, higher = more binding, comparable within an allelic series)"
same,binding signal,PITX2,"13.5 upbm affinity estimate (log intensity, higher = more binding, comparable within an allelic series)"
same,binding signal,CRX [5],"13.5 upbm affinity estimate (log intensity, higher = more binding, comparable within an allelic series)"
GGATTATA,binding signal,CRX [1],"13.5 upbm affinity estimate (log intensity, higher = more binding, comparable within an allelic series)"
same,binding signal,CRX [3],"13.6 upbm affinity estimate (log intensity, higher = more binding, comparable within an allelic series)"
same,binding signal,PITX2,"13.2 upbm affinity estimate (log intensity, higher = more binding, comparable within an allelic series)"
same,binding signal,CRX [5],"13.7 upbm affinity estimate (log intensity, higher = more binding, comparable within an allelic series)"
